The list is not random: actives were taken first. Their share in the collection is about 5.3%.
JMJD2E inh: JMJD2E (human) inhibition | B2RXH2 | Potency, µM (doses to about 57.1 µM), inactives show top-dose activity change, negative = inhibition, most hits filed as inhibitors | JMJD2E catalytic domain, FDH-coupled NADH fluorescence (FDH is formaldehyde dehydrogenase) | actives 1.6% (n = 230,000); active = well fitted inhibition curve with a large enough effect, not every such curve was filed as active; inconclusive = small, poorly fitted or top-dose-only effect, or another doubt; inactive = no such curve, though single readings can be large or run the other way;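 also: potency is read from the fitted curve at half-maximal effect; 0% = wells with enzyme and -100% = buffer wells without enzyme; nearly all actives have a fitted effect of over 50% in size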
Target sequence (B2RXH2 1-337 limits assumed): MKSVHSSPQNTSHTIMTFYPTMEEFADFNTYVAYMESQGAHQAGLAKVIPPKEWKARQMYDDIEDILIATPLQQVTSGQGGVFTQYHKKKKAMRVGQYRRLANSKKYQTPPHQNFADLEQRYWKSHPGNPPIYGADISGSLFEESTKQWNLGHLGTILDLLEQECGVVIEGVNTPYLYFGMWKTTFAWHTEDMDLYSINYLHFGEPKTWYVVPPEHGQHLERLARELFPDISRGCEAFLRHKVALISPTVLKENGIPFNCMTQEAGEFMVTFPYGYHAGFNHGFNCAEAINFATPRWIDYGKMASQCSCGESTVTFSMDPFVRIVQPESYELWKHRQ
Tau fibril ThT: blocks human tau fibril formation measured by thioflavin T; P10636; recombinant tau K18 P301L, heparin-induced fibrillization, ThT fluorescence; Potency, µM (series often up to 57.4 µM), without a hit: at the highest dose activity, negative = inhibition, usual class: inhibitors; actives 2.1% (n = 270,000); AID 1460; also: potency is read from the fitted curve at half-maximal effect; nearly all actives have a fitted effect of over 55% in size
Target sequence (P10636 561-689 P618L limits assumed): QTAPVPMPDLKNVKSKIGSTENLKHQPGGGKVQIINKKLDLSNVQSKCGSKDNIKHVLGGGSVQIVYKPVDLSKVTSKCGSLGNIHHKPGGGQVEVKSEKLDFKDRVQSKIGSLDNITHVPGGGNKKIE
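Recombinant human tau K18 fragment […] carrying P301L, 15 uM unlabeled plus 0.24 uM Alexa 594-labeled, was fibrillized with 20 uM heparin in 100 mM sodium acetate pH 7 for 6 hr at 37 C; 30 uM ThT fluorescence read after 1 hr.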
Sfp inh: Sfp phosphopantetheinyl transferase inhibition | Q9F4F7 | Biochemical Sfp PPTase activity, qHTS | Potency, µM, for inactives: largest response in the series, negative = inhibition, most hits filed as inhibitors | actives 3.5% (n = 310,000) | AID 1490;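 also: the enzyme is Sfp with the accession as filed and its product quenches rhodamine fluorescence; potency is read from the fitted curve at half-maximal effect; 0% = enzyme reaction without inhibitor and -100% = no enzyme wells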
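After 15 min at room temperature with compound, 15 nM Sfp received 5 uM rhodamine-CoA plus 12.5 uM BHQ-2-ybbR (50 mM Hepes pH 7.6, 10 mM MgCl2). Rate came from the fluorescence difference over 30 min, ex 525/em 598 nm.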
FBPA coupling cs: counter-screen for Giardia aldolase inhibitors: coupling enzyme system; activity change, negative = inhibition, % at 58.2 µM, hits read low; coupling enzyme system counterscreen, AmpLite Red fluorescence; actives 0.67% (n = 290,000); in the data active = activity change below about -30%
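Counterscreen of the coupled detection system alone, without aldolase: glyceraldehyde-3-phosphate coupling enzymes plus AmpLite Red readout. Compounds at 57.5 uM final, 10 min RT preincubation, 20 min RT reaction, fluorescence 525/598 nm.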
Tau fibril FP: inhibitors of human tau fibril formation; actives 0.39% (n = 280,000); P10636; Potency, µM (titrated, usually from 57.7 µM), for inactives: top-dose activity, negative = inhibition, actives largely listed as inhibitors; AID 1468; K18 P301L tau heparin fibrillization, Alexa594 FP, 6 h; also: potency is read from the fitted curve at half-maximal effect; nearly all actives have a fitted effect of over 55% in size
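Quantitative HTS format: compounds meet 15 uM recombinant K18 P301L tau and Alexa 594-tau tracer in 100 mM sodium acetate pH 7; 20 uM heparin triggers fibrillization at 37 C over 6 hr; FP gives the signal.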
Tau fluor cs: counter-screen for tau fibril formation inhibitors. tau K18 P301L (four-repeat tau fragment) Alexa594 fluorescence, heparin fibrillization. Potency, µM (top dose mostly 57.7 µM), without a hit: at the top dose activity change, negative = decrease. actives 0.93% (n = 280,000); also: potency is read from the fitted curve at half-maximal effect; nearly all actives have a fitted effect of over 55% in size
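Human K18 P301L tau (15 uM unlabeled plus 0.24 uM Alexa 594-labeled, final) in 100 mM sodium acetate pH 7 was mixed with compound and 20 uM heparin and incubated 6 hr at 37 C.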
* = called active by the depositor; ? = inconclusive; . = no result shown; ! = not active in a repeat; [ ] = another dose, or the depositor's remark. Unless noted, calls follow the shape of the dose curve; as a rule, active = well fitted curve in the direction sought with a large enough effect; inconclusive = small, poorly fitted or top-dose-only effect, or another doubt; inactive = no such curve, though single readings can be large; an effect the other way counts as inactive or inconclusive. Unless noted, % is scaled to controls: 0 for no effect and ±100 for the full control effect.

SMILES | JMJD2E inh | Tau fibril ThT | Sfp inh | FBPA coupling cs | Tau fibril FP | Tau fluor cs
COc1ccc(Oc2ncc3nc(C)c(=O)n(Cc4ccc(F)cc4)c3n2)cc1 | . | . | -17% | -2 | . | .
Oc1c(C(c2ccco2)N2CCN(C(c3ccccc3)c3ccccc3)CC2)sc2ncnn12 (stereo unspecified) | -11% | ? | 50µM* | -1 | ? | ?
CC(OC(=O)c1cccs1)C(=O)NCc1ccco1 (stereo unspecified) | 4% | -3% | 11% | -2 | 1% | 1%
O=C(CS(=O)Cc1ccco1)NCC=CCOc1cc(CN2CCCCC2)ccn1 (stereo unspecified) | . | . | -7% | . | . | .
C=C1OC(CO)(n2cnc3c(N)ncnc32)C(O)C1O (stereo unspecified) | . | -3% | 16% | 1 | -4% | -8%
O=c1c2ccccc2sn1-c1nccs1 | 7.9µM* | 16µM* | 2.2µM* | 0 | ? | -21%
COCc1cc(C)nc(OCC(=O)N/N=C/c2ccc(C)o2)c1C#N | ? | -1% | 4µM* | -9 | 2% | 6%
CCOC(=O)N1CCC(=NNS(=O)(=O)c2cccc([N+](=O)[O-])c2)CC1 | -1% | -13% | 56µM* | 1 | 2% | -6%
O=c1c2ccccc2nc2n1CCC2 | 8.9µM* | -11% | ? | 4 | -3% | -5%
COc1ccc2c(c1)C(=O)[C@H](OC(=O)N[C@H](C)C1CCCCC1)[C@@H](c1ccc(OC)c(Br)c1)O2 | -27% | -6% | 0% | 1 | 3% | -8%
CC(C)(CCCCCCCCCCC(C)(C)CC(=O)O)CC(=O)O | . | . | 1% | 13 | . | .
COC(=O)/C(=C/Nc1ccc(O)cc1)[N+](=O)[O-] | ? | 18µM* | -20% | -36* | ? | ?
O=C(Nc1nccs1)c1ccc(-c2ccc(Cl)cc2)o1 | ? | 8% | -4% | 1 | ? | ?
N#C/C(=C(/O)COc1ccc(Br)cc1)c1nnc2n1CCCCC2 | -28% | -5% | 6% | 3 | 6% | -4%
CCOC(=O)c1nnn(CC(=O)N2N=C(c3ccc(Cl)cc3)CC2c2ccccc2)c1C(=O)OCC (stereo unspecified) | ? | -5% | 15% | -2 | -3% | -5%
CCc1noc(-c2ccc(N(C)Cc3ccc(OC)cc3)c([N+](=O)[O-])c2)n1 | . | 8% | . | . | -7% | -2%
CNC1CCC(c2ccc(Cl)c(Cl)c2)c2ccccc21 (stereo unspecified) | -3% | . | -18% | 2 | 3% | -12%
O=C(Nc1ccc(S(=O)(=O)N2CCOCC2)cc1)c1ccc2c(c1)S(=O)(=O)c1ccccc1C2=O | 10% | -1% | 21% | 4 | 13% | -27%
Cn1nnnc1SCC(=O)c1ccco1 | -2% | -15% | ? | 1 | -2% | -1%
Cc1c(O)ccc(/C(Cc2ccc3ccccc3n2)=N\N)c1O | ? | 7.1µM* | 12% | -1 | 9% | 11µM*[quencher]
Clc1ccc(-c2nnc3sc(-c4ccc(Br)o4)nn23)cc1 | ? | 2% | 6% | -1 | 4% | 2%
O=c1cc(O)cc(/C=C/c2ccc(O)c(O)c2)o1 | ? | ? | . | . | 3% | ?
C=C(C)CSc1nc2sc3c(c2c(=O)n1Cc1ccccc1)CC(C)(CC)OC3 (stereo unspecified) | . | ? | . | . | 3% | -1%
COc1ccc(NCc2cc3cc4c(cc3n(CC(=O)Nc3cc(C)ccc3C)c2=O)OCCO4)cc1 | . | -13% | . | . | ? | ?
O=C(N/N=C/c1ccc(O)cc1O)/C(=C/c1ccccc1)CCO | 16µM* | ? | 26% | 3 | 6% | -24%
SMILES | JMJD2E inh | Tau fibril ThT | Sfp inh | FBPA coupling cs | Tau fibril FP | Tau fluor cs
COCC(=O)Nc1ccc(Nc2ccccc2)cc1 | -4% | ? | 71µM* | -1 | -3% | ?
COc1ccc(N2CSC3=C(C#N)C(c4cccs4)CC(=O)N3C2)cc1 (stereo unspecified) | 2% | 13µM* | 2.2µM* | -49* | 25µM* | ?
CCCCC[C@H](O)/C=C/C=C\C/C=C\C/C=C\CCCC(=O)O | -10% | -2% | 10% | 3 | 4% | 2%
COC(=O)C1=C(C(=O)OC)SC(=C2C(=S)C(C)(C)N(C(=O)C3CC3)c3ccccc32)S1 | 6% | 2.5µM* | -12% | -4 | ? | ?
COC(=O)CCCC1=CC2=CC(=O)C(C)(OC(=O)c3cccs3)C(=O)C2=CN1CCN1CCOCC1 (stereo unspecified) | -29%[11.4 µM] | -17%[11.5 µM] | 8% | -38*! | -10%[11.6 µM] | -13%[11.6 µM]
CC(C)C(=O)SCCCCCCC(=O)Nc1nc(-c2ccccc2)cs1 | . | . | 31% | -2 | . | .
CCOc1ccc(C2C(C#N)=C(N)SC(N)=C2C#N)c(OCC)c1 | ? | ? | 16µM* | -37* | ? | ?
COc1ccc(CNC(=O)c2ccc3c(c2)CCN3S(=O)(=O)c2ccc(Cl)cc2)cc1 | . | 3% | . | . | -13% | -29%
COc1cc(OC)c(N(C)S(=O)(=O)c2cccc(C(=O)OCC(=O)c3c[nH]c4ccccc34)c2)cc1Cl | 8% | 10% | 16% | -4 | 13µM* | ?
Fc1ccc(OCc2nc3ccccc3s2)cc1 | -5% | -16% | 5% | 1 | -8% | -16%
COC(=O)c1ccc(NC(=O)CC2C(=O)N(c3ccccc3)C(=O)N2C2CCCC2)cc1 (stereo unspecified) | . | -11% | . | . | -5% | -24%
COc1ccc(C(=O)NCC23C=CC(O2)C2C(=O)N(Cc4ccccc4)C(=O)C23)cc1 (stereo unspecified) | 8% | -5% | ? | 0 | 6% | 3%
Nc1ccccc1NC(=O)c1ccc(CNC(=O)OCc2cccnc2)cc1 | . | . | 9% | 2 | . | .
Oc1ccc(NCc2cccc(OCc3ccccc3)c2)cc1 | 4.5µM* | 28µM* | ? | -30* | ? | ?
CC(=O)c1cccc(NC(=O)Nc2cc3c(cc2N2CCCC2)n(C)c(=O)n3C)c1 | . | ? | . | . | 2% | ?
Cc1cccc(N2CCN(c3ccc(NC(=O)/C=C(/C(=O)O)c4ccccc4)cc3)CC2)c1 | -28% | 8.9µM* | ? | -5 | ? | ?
CCOC(=O)COn1c(=O)c(-c2cccs2)[n+]([O-])c2ccccc21 | ? | -13% | 10µM* | -9 | -3% | -15%
CC(=O)O[C@H]1C(=O)[C@@]2(C)[C@H]([C@H](OC(=O)c3ccccc3)[C@]3(O)C[C@H](OC(=O)[C@H](O)[C@@H](NC(=O)c4ccccc4)c4ccccc4)C(C)=C1C3(C)C)[C@]1(OC(C)=O)CO[C@@H]1C[C@@H]2O | 10% | ? | 50µM*! | 1 | -2% | -16%
CCOC(=O)c1c(-c2ccccc2)csc1NC(=O)CCN1CCOCC1 | -8% | 14% | 50µM* | -17 | -8% | 14%
CCc1ccc2nc(N(CCCN(C)C)C(=O)c3ccc(S(=O)(=O)N4CCc5ccccc5C4)cc3)sc2c1 | . | . | 63µM* | . | . | .
CCCCC(CC)CNC(=O)CN(C)S(=O)(=O)c1ccc2c(c1)c(=O)n(C)c(=O)n2C (stereo unspecified) | . | -6% | . | . | -4% | -17%
CCCn1ccc2c(OCC(=O)Nc3ccc(C(F)(F)F)cc3)cccc2c1=O | . | 3% | . | . | -10% | -19%
